# Active and inactive are the calls of the source.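 The calls were made as follows, unless noted: active = fluorescence slope higher than the sample average by over 3 SD (cut at about -0.22 in these data, passing the limit was not always enough); inactive = the rest.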
# How the values were obtained:
# [1] = inhibitors of TNFa-induced NFkB p65 translocation, primary screen, imaging, HUVEC, MLSMR starter and 10KST1 sets (AID 438;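 active = inhibition above 20% together with a positive visual image hit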;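 also: compound added about 3h40 before a 20 min TNFalpha stimulation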;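 as to inhibition: signal is the nuclear over cytoplasmic p65 intensity ratio per well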); settings: HUVEC TNFa-induced p65 nuclear translocation; cell count: measured here: nuclei count (cytotoxicity indicator), at 2.08 µM; inhibition: at 2 µM, stronger effect = higher value, 0% TNFa-plus-vehicle, 100% no-TNFa wells
# [2] = reduction of polyQ htt aggregates in cells – imaging, exon1htt(103Q)mCFP cells, high-content imaging, primary screen (AID 483;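 active = visual image review flags a hit and inhibition of aggregation exceeds 20%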;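 also: compound exposure lasted 3 days before fixation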;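 as to nuclei count: percent of the per-plate median nuclei count of sample wells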); settings: exon1htt(103Q)mCFP cell line, aggregate imaging, at 2 µM; inhibition of aggregation: stronger effect = higher value; nuclei count: measured here: cell count, toxicity
# [3] = endothelial E-selectin expression blockers – imaging, HUVEC, immunofluorescence, MLSMR starter and 10KST1 sets, primary screen (AID 487;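 active = visually confirmed hit in the image check and inhibition above 20%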;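 as to inhibition: signal is fraction of cell area covered by stained E-selectin grains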;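 as to nuclei count: 100% = median nuclei count of all wells on the same plate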); settings: HUVEC TNFalpha-induced E-selectin immunofluorescence imaging, at 2 µM; inhibition: stronger effect = higher value; nuclei count: measured here: cell number, toxicity
# [4] = target: Voltage-gated potassium channel subunit beta-2 (Rattus norvegicus) (UniProt P62483); experiment: inhibitors of rat Kvbeta2 reductase activity – biochemical, NADPH fluorescence, primary screen (AID 622); settings: recombinant KvBeta, 4-cyanobenzaldehyde reduction, at 10 µM, stronger effect = higher value;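 also: slope of raw intensity against log time taken from 70 to 1610 s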
# [5] = target: Voltage-gated potassium channel subunit beta-2 (Rattus norvegicus) (UniProt P62483); experiment: enhancers of rat Kvbeta2 NADPH turnover – biochemical, NADPH fluorescence, primary screen (AID 623;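 active = NADPH fluorescence slope more negative than the mean of all samples by about 3 SD, 99.7% confidence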;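 also: fluorescence intensity change per second fitted from 20 to 320 s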); settings: Recombinant KvBeta, NADPH fluorescence decrease slope, 10 min; at 10 µM; stronger effect = lower value
# [6] = target: Alpha-2C adrenergic receptor (Homo sapiens) (UniProt P18825); experiment: compounds altering alpha2C-coupled GIRK flux – cell-based, HEK293 alpha2C/GIRK1/2, thallium flux, primary screen (AID 624;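 active = fluorescence slope after compound addition differing from the mean of all screened samples at 99.7% confidence, in either direction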;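 also: slope of fluorescence ratio to pre-addition baseline per second over 15 to 24 s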); settings: thallium flux BTC fluorescence, at 10 µM, actives lie on both sides
# [7] = blockers of RIG-like receptor reporter activation – cell-based, Sendai virus stimulus, luciferase, 10K MLSCN set, TLR/RLR signaling modifier project, primary screen (AID 602276;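 active = inhibition at or above 50% at 10 µM; inactive = inhibition below 50%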;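 also: firefly luciferase from ISG56 promoter only with Renilla not read in this screen; 0% = Sendai virus plus DMSO and 100% = medium plus DMSO without virus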); settings: HEK293 RL24 IRF3 luciferase reporter, at 10 µM, stronger effect = higher value
# [8] = TLR3 IRF3 reporter activation blockers – cell-based, poly I:C stimulus, luciferase, 10K MLSCN set, primary screen (AID 602277;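 active = inhibition of the reporter signal at or above 50%; inactive = inhibition below 50%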); settings: HEK293-TLR3 RL24 IRF3 luciferase reporter, at 10 µM, stronger effect = higher value
# Sequence of Voltage-gated potassium channel subunit beta-2 (Rattus norvegicus) (P62483 whole entry, looked up): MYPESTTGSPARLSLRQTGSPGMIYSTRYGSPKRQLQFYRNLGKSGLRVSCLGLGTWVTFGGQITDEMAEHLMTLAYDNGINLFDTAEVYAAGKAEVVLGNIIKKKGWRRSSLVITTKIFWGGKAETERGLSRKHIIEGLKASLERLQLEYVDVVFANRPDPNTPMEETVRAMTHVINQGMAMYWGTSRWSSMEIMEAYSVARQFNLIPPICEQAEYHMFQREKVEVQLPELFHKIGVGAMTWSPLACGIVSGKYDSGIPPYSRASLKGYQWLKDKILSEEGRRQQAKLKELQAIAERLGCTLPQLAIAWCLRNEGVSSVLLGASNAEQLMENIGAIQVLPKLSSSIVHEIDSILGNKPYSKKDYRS
# Sequence of Alpha-2C adrenergic receptor (Homo sapiens) (P18825 whole entry, looked up): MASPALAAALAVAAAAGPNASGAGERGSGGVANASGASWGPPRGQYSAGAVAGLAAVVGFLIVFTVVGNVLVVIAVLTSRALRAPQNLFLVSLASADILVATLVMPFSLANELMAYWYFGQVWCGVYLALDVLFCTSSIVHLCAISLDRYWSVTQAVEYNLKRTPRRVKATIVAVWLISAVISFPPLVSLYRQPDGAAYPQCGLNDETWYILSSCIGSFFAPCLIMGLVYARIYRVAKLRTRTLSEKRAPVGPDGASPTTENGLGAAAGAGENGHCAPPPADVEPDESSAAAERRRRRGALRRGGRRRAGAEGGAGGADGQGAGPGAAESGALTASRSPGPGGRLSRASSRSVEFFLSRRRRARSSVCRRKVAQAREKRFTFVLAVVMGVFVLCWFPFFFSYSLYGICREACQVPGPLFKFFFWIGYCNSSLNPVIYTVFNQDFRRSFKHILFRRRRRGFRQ
Structure (SMILES),cell count [1],inhibition [1],inhibition of aggregation [2],nuclei count [2] [%],inhibition [3],nuclei count [3] [%],fluorescence slope [4],NADPH fluorescence slope [5],slope [6],inhibition [7],inhibition [8]
COC(=O)c1cc(=O)nc2sc(-c3cccs3)nn12,349,5.5% (inactive),4.7% (inactive),100,-73.7% (inactive),105,-0.463 (inactive),-2.2e-05 (inactive),0.006 (inactive),12.6% (inactive),29.9% (inactive)
CC(C)(C)NC(=O)Cn1c(=O)oc2ccc(Cl)cc21,676,0% (inactive),1.8% (inactive),116,-47.1% (inactive),106,-0.407 (inactive),6.2e-05 (inactive),0.00569 (inactive),0.919% (inactive),20.8% (inactive)
Cc1cc(NC(=O)CSc2nccn2-c2ccc(F)cc2)no1,433,-0.3% (inactive),-13.1% (inactive),111,-184% (inactive),114,-0.6 (inactive),9.8e-06 (inactive),0.00665 (inactive),13.6% (inactive),3.73% (inactive)
CCOC(=O)N1CCC(Nc2nc3ccccc3n3cnnc23)CC1,501,-6.9% (inactive),-21.2% (inactive),59.5,-35.1% (inactive),117,-0.581 (inactive),-8.8e-06 (inactive),0.00645 (inactive),7.19% (inactive),18.1% (inactive)
CCOc1ccccc1NC(=O)CN(C)S(=O)(=O)c1cccc2nsnc12,671,-16.4% (inactive),-5.6% (inactive),96.9,-141% (inactive),119,-0.329 (inactive),-4.9e-05 (inactive),0.00417 (inactive),15.8% (inactive),15.6% (inactive)
O=P(O)(CCc1ccccc1)CN1CCCCC1,446,-6.3% (inactive),-8.7% (inactive),100,-137% (inactive),108,-0.419 (inactive),5e-05 (inactive),0.00723 (inactive),-8.42% (inactive),-0.191% (inactive)
COC(=O)c1cc(-c2ccccc2)sc1NC(=O)c1cc(C)on1,365,-2.2% (inactive),-13.8% (inactive),104,-21.2% (inactive),111,-0.342 (inactive),-1.3e-05 (inactive),0.00783 (inactive),-14.9% (inactive),-8.07% (inactive)
CCOC(=O)N1CCN(Cc2nc3c(c(=O)n(C)c(=O)n3C)n2Cc2ccccc2)CC1,598,2.9% (inactive),-8.1% (inactive),120,0.1% (inactive),115,-0.538 (inactive),-3.9e-05 (inactive),0.00607 (inactive),9% (inactive),14.8% (inactive)
CCOc1ccccc1-n1c(SCC(=O)NC2CCCC2)nnc1-c1ccoc1C,588,-9.5% (inactive),35.7% (inactive),77.1,83.6% (inactive),62.7,-0.543 (inactive),1.9e-05 (inactive),0.00524 (inactive),1.09% (inactive),11.6% (inactive)
NC(=O)NC(=O)CSc1cccc(C(F)(F)F)c1,570,-10.9% (inactive),-3.2% (inactive),101,-77.3% (inactive),123,-0.51 (inactive),-6.1e-05 (inactive),0.00622 (inactive),13.4% (inactive),18.2% (inactive)
O=C(COc1ccc2ccccc2c1)N1CCCC1,315,-1.8% (inactive),4% (inactive),77.8,-27.1% (inactive),97.9,-0.28 (inactive),-1.8e-06 (inactive),0.00518 (inactive),-31.9% (inactive),-85% (inactive)
Cc1oc(-c2cccc(Cl)c2)nc1CN1CCC(C(=O)N2CCN(c3ccccc3F)CC2)CC1,780,-0.6% (inactive),-4% (inactive),77.7,-73.6% (inactive),108,-0.552 (inactive),-2.2e-05 (inactive),0.00639 (inactive),-0.341% (inactive),-26% (inactive)
Cc1c(C(=O)NCCC2=CCCCC2)oc2ccc(S(=O)(=O)N3CCC4(CC3)OCCO4)cc12,643,10.9% (inactive),-35% (inactive),113,-42.7% (inactive),106,-0.413 (inactive),-5.5e-05 (inactive),0.00783 (inactive),16.2% (inactive),29.4% (inactive)
Cc1ccc(-c2nc(CS(=O)CC(=O)NCCN(CC(C)C)CC(C)C)c(C)o2)cc1 (configuration not stated),716,-7.2% (inactive),21.6% (inactive),134,-18% (inactive),112,-0.538 (inactive),-2.2e-05 (inactive),0.00425 (inactive),21.1% (inactive),30.9% (inactive)
COc1ccc(Oc2nc(Oc3ccc(OC)cc3)nc(Oc3ccc(OC)cc3)n2)cc1,320,-5.1% (inactive),-10.7% (inactive),109,-4.6% (inactive),106,-0.536 (inactive),-1.9e-06 (inactive),0.00755 (inactive),3.19% (inactive),11.5% (inactive)
O=C(NC1CC1)c1cccc(Nc2ccc(-c3ccc4c(c3)OCCO4)nn2)c1,336,-1.6% (inactive),-55% (inactive),106,-177% (inactive),126,-0.358 (inactive),-2.6e-05 (inactive),0.00455 (inactive),-75.9% (inactive),-132% (inactive)
COc1ccc(Cn2c(-c3ccco3)nc3oc4ccccc4c(=O)c3c2=O)cc1,492,-7.6% (inactive),-68.5% (inactive),90.1,-22% (inactive),115,-0.491 (inactive),-2.1e-05 (inactive),0.00596 (inactive),-1.06% (inactive),-24.4% (inactive)
Cc1cc(C)c(OCC(=O)Nc2ccc3c(c2)OCO3)cc1C,327,-0.7% (inactive),7.3% (inactive),101,9.8% (inactive),103,-0.437 (inactive),4.6e-05 (inactive),0.00669 (inactive),-6.64% (inactive),-49.1% (inactive)
Cc1ccc(S(=O)(=O)c2cc3c(=O)n4ccccc4nc3n(CC3CCCO3)c2=N)cc1C (configuration not stated),716,-1.6% (inactive),-3.3% (inactive),88.2,0.8% (inactive),106,-0.439 (inactive),-3.3e-05 (inactive),0.00461 (inactive),13.6% (inactive),23.9% (inactive)
Cc1ccc2cc3cc(C(=O)N4CC(C)CC(C)C4)oc3nc2c1 (configuration not stated),654,-3.9% (inactive),14.3% (inactive),86.4,-77% (inactive),110,-0.597 (inactive),7.7e-06 (inactive),0.00635 (inactive),2.56% (inactive),-64.4% (inactive)
CC1=C(C(=O)NC2CCC(C)CC2)C2(CCC(C)CC2)OC1=O (configuration not stated),640,17.2% (inactive),-14.7% (inactive),99.8,5.3% (inactive),126,-0.486 (inactive),7.7e-06 (inactive),0.00549 (inactive),10.7% (inactive),15.1% (inactive)
CCC1(C(=O)OC)NC(c2cccc(F)c2)C2C(=O)N(C)C(=O)C21 (configuration not stated),715,-1.8% (inactive),11.4% (inactive),101,-167% (inactive),112,-0.272 (inactive),-5.7e-05 (inactive),0.00554 (inactive),14.4% (inactive),30.6% (inactive)
O=C(c1cccc(F)c1)N1CCc2ccccc21,490,3.5% (inactive),-1.6% (inactive),107,-9.7% (inactive),114,-0.478 (inactive),-1.8e-05 (inactive),0.0055 (inactive),0.0423% (inactive),27.3% (inactive)
COc1ccc(C(C)=O)c(OC(=O)c2ccc(OC)c(OC)c2)c1,372,-0.3% (inactive),3.6% (inactive),88.8,-76% (inactive),100,-0.376 (inactive),8.8e-06 (inactive),0.00658 (inactive),13.2% (inactive),22.8% (inactive)
COc1ccc(C2CC(c3ccc(Cl)cc3Cl)n3nc(N)nc3N2)cc1 (configuration not stated),461,-1.8% (inactive),-8.9% (inactive),66.5,-1.4% (inactive),101,-0.592 (inactive),-5.5e-05 (inactive),0.00726 (inactive),9.25% (inactive),25.2% (inactive)
COc1cc(OC)cc(-c2nnc(SCC(=O)Nc3cc(C)on3)o2)c1,230,0.6% (inactive),32.6% (inactive),77.5,-264% (inactive),111,-0.347 (inactive),-2.3e-05 (inactive),0.00422 (inactive),7.23% (inactive),31.7% (inactive)
COc1cccc(-n2c(SC3CCOC3=O)nc3ccccc3c2=O)c1 (configuration not stated),387,2.4% (inactive),-18% (inactive),101,7.5% (inactive),108,-0.435 (inactive),-5.4e-06 (inactive),0.00493 (inactive),2.92% (inactive),18.7% (inactive)

# — PubChem BioAssay
